Measurements: PubChem BioAssay AID652175 (National Center for Advancing Translational Sciences (NCATS), 2013)
Results filed as inconclusive are left out. A number with no mark means an inactive call. Activity calls are given as the source filed them. Calls come from the whole dose curve; as a rule, active = well fitted inhibition curve with a large enough effect; inconclusive = small, poorly fitted or top-dose-only effect; inactive = no such curve, though single readings can be large or run the other way.

test: qHTS Assay for Lipid Storage Modulators: S3 Assay against Probe and Analogs; settings: Drosophila S3 cells, BODIPY lipid droplet fluorescence, 18-24 h, oleic acid added to induce droplets; series mostly up to 46.1 µM; activity, negative = lipid storage inhibition: at the top concentration
Source text: Storing lipids as a reservoir for energy or the anabolism of elementary metabolites is a common feature of probably all cells and is conserved from bacteria to humans. The universal cellular lipid storage organelle is the so-called lipid storage droplet (LD). Although ubiquitous, LDs share a simple structure composed of a hydrophobic core that harbors the storage lipids, which is shielded by a droplet-specific phospholipid monolayer to which proteins are attached. The current model of LD biogenesis involves an incorporation of the lipid core into the membrane leaflets of the endoplasmic reticulum (ER) followed by a subsequent budding-like maturation of a LD, which ultimately pinches off. Once released, LD volume can increase by localized lipogenesis or fusion of existing droplets. Storage lipids are re-mobilized enzymatically by lipase activity. Lipase regulation in the adipocyte is heavily studied and involves multiple components including catecholamine signaling, the LD-associated proteins Perilipin and comparative gene identification-58 (CGI-58) and at least two lipases named hormone sensitive lipase (HSL) and adipocyte triglyceride lipase (ATGL). LD regulation outside of the adipocyte is poorly understood and only few components are known. However, there is an urgent need to learn more about ectopic fat depots as mislocalized storage of lipids, for example in the liver or muscle, is an eminent health problem associated with insulin resistance or the metabolic syndrome. We developed a laser-scanning cytometer assay to enable 1,536-well screening and combined the results of the small molecules screen with an RNAi database based on lipid storage. In this assay we tested analogs of the probe against the original qHTS assay, which involved drosophila melanogaster cells (S3), to see if these small molecules could disrupt lipid storage. NIH Molecular Libraries Probe Production Centers Network [MLPCN] NIH Chemical Genomics Center [NCGC] MLPCN Grant: MH085686 Assay Submitter (PI): Mathias Beller, Max-Planck-Institut fur Biophysikalische Chemie
qHTS was performed with embryonic Drosophila S3 cells (Bloomington Drosophila Genomics Resource Center [DGRC]). We dispensed 4 uL of cells at 1.25 x 10^6 cells/mL into LoBase Aurora COC 1,536-well plates (black walled, clear bottom) with a bottle-valve solenoid-based dispenser (Aurora) to obtain 5,000 cells/well. Triacsin C (Sigma-Aldrich T-4540), an inhibitor of long-chain fatty acyl CoA synthetase that blocks synthesis of triglycerides, was used as a positive control for lipid under-storage. A total of 23 nL of compounds dissolved in DMSO at different concentrations were transferred to the assay plates using a Kalypsys pin tool equipped with a 1,536-pin array containing 10-nL slotted pins (FP1S10, 0.457-mm diameter, 50.8 mm long; V&P Scientific). The final DMSO concentration was 0.46%. One microliter of oleic acid at 400 uM (Calbiochem, #4954) was added to induce lipid droplet formation in the cells, and the plates were lidded with stainless steel rubber gasket lined lids containing pinholes. After 18-24 h incubation at 25 0C and 95% humidity, 4 uL of the BODIPY lipid dye 493/503 (1:2000, Molecular Probes) and the Cell Tracker Red CMTPX dye (Life Technologies, # 34552) were added to the wells to stain lipid droplets and enumerate cell number, respectively. Fluorescence was detected by excitation of the fluorophores with a 488-nm laser on an Acumen Explorer (TTP Lab Tech). The total intensity in channel 1 (500-530 nm) reflected lipid droplet accumulation. Cells were detected using channel 3 (575-640 nm) with 5-um width and 100-um depth filters. The ratio of the total intensity in PMT channel 1 over total intensity of channel 3 was also calculated. Percent activity was computed relative to an internal control (100% inhibited lipid droplet deposition due to the presence of 20 uM Triacsin C), which was added to 32 wells/plate.

Structure (SMILES) | Potency | activity, negative = lipid storage inhibition
CCOc1ccc(CCNC(=O)c2cc3ccccc3n2Cc2cc(C)cc(C)n2)cc1OCC | 16.6 nM (active) | –
COc1ccc(-n2ncc3c2CCCC3NC(=O)c2ccccn2)cc1 (stereo not given) | 1.3 nM (active) | –
CCOc1ccc(CCNC(=O)c2ccc3ccccc3n2)cc1OCC | – | 30% [at 38.8 µM]
CC(C)(C)OC(=O)NCCOCCOCCOc1ccc(-n2ncc3c2CCCC3NC(=O)c2ccccn2)cc1 (stereo not given) | 9.3 nM (active) | –
CCOC(=O)C1CCN(C(=O)C(C)(C)NC(=O)Nc2ccc3ccccc3c2)CC1 | 4690 nM (active) | –
CCOc1ccc(CCNC(=O)c2ccc(N3N=C(C)CC3=O)cc2)cc1OCC | – | 80%
CCOc1ccc(CCNC(=O)c2cc3sccc3n2Cc2ccncc2)cc1OCC | 132 nM (active) | –
CCOC(=O)C1CCN(C(=O)C(C)(C)NC(=O)Nc2ccc(-c3ccccc3)cc2)CC1 | – | -100%
CCOC(=O)C1CCN(C(=O)C(C)(C)NC(=O)Nc2ccc(OC)c(Cl)c2)CC1 | – | -93.3%
O=C(NC1CCCc2c1cnn2-c1ccc(O)cc1)c1ccccn1 (stereo not given) | 1.2 nM (active) | –
CCOC(=O)C1CCN(C(=O)C(C)(C)NC(=O)Nc2ccc(C#N)cc2)CC1 | – | -43.3%
O=C(NC1CCCc2c1cnn2-c1ccc(F)cc1F)c1ccc(C(=O)c2ccccc2)cc1 (stereo not given) | – | 40%
O=C(NC1CCCc2c1cnn2-c1ccc(F)cc1F)c1cnon1 (stereo not given) | – | 3.33%
O=C(NCCc1ccc2c(c1)OCO2)c1cc2sccc2[nH]1 | – | 217% [at 38.8 µM]
COc1nc(-c2ccc3c(c2)OCO3)n(-c2ccc(NC(=O)CSc3ccccc3)cc2)n1 | – | 43.3%
CCOc1ccc(CCNC(=O)c2cc3sccc3n2Cc2ccccc2)c(F)c1OCC | – | -100%
CCOc1ccc(CCNC(=O)c2cc3sccc3n2CCN2CCOCC2)cc1OCC | 148 nM (active) | –
CCn1c(C(=O)NCc2ccc(OC)c(OC)c2)cc2sccc21 | – | 46.7%
CCOc1cc2c(cc1OCC)CN(C(=O)c1cc3sccc3n1Cc1ccccc1)CC2 | 1320 nM (active) | –
CCOc1ccc(CCNC(=O)c2cc3sccc3n2Cc2ccc(Cl)c(F)c2)cc1OCC | 5.9 nM (active) | –

Structure (SMILES) | Potency | activity, negative = lipid storage inhibition
CCOc1cc(F)c(CCNC(=O)c2cc3sccc3n2Cc2ccccc2)cc1OCC | 3.3 nM (active) | –
CCOc1ccc(CCNC(=O)c2cc3ccccc3n2Cc2ccc(Cl)c(F)c2)cc1OCC | 5.9 nM (active) | –
Cc1cc2c(cc1C1(c3ccc(C(=O)O)cc3)CC1)C(C)(C)CCC2(C)C | – | 53.3%
Cn1c(=O)n(-c2ccc(C(C)(C)C#N)cc2)c2c3cc(-c4cnc5ccccc5c4)ccc3ncc21 | 1180 nM (active) | –
CN(C)Cc1ccc(-c2nc3cccc4c3n2CCNC4=O)cc1 | – | 33.3%
CCOc1ccc(CCNC(=O)c2csc(Br)n2)cc1OCC | – | 140% [at 38.8 µM]
CC(C)(NC(=O)Nc1ccccc1Cl)C(=O)N1CCC(C(=O)O)CC1 | – | -50%
Cc1cccc(-c2ccc3ncnc(NCc4cccc(F)c4)c3c2)c1 | – | -96.7%
CCOC(=O)C1CCN(C(=O)C(C)(C)NC(=O)Nc2ccc(CN3CCOCC3)cc2)CC1 | – | -33.3%
CC(C)(C)OC(=O)N1CCCCC1C(=O)NC1CCCc2c1cnn2-c1ccc(F)cc1F (stereo not given) | – | 26.7%
Cc1ccc(NC(=O)c2ccc(CN3CCN(C)CC3)cc2)cc1Nc1nc(-c2cccnc2)cs1 | – | 26.7%
CC(NCc1ccc2c(c1)nc(NC(=O)c1ccc(-c3cn[nH]c3)s1)n2CC(C)(C)O)C(C)(C)C (stereo not given) | – | -30%
O=C(Nc1cccc2c1cnn2-c1ccc(F)cc1)c1ccccn1 | – | 123%
CCOc1ccc(CCNC(=O)c2cc3sccc3n2Cc2ccccn2)cc1OCC | 29.6 nM (active) | –
CCOC(=O)C1CCN(C(=O)C(C)(C)NC(=O)Nc2ccc(N)cc2)CC1 | – | -20%
COc1cc(Nc2ncc(F)c(Nc3ccc4c(n3)NC(=O)C(C)(C)O4)n2)cc(OC)c1OC | – | -83.3%
CC(C)(C)OC(=O)NCCOCCOCCOCCn1ncc2c1CCCC2NC(=O)c1ccccn1 (stereo not given) | – | -103%
O=C(NC1CCCc2c1cnn2-c1ccc(F)cc1F)C1CCCCC1 (stereo not given) | – | -93.3%
CCOc1ccc(CCNC(=O)C2=C(C)OCCO2)cc1OCC | – | 150%
O=C(NC1CCCc2c1cnn2-c1ccc(F)cc1F)c1cccs1 (stereo not given) | 14.8 nM (active) | –
